Source: PubChem BioAssay (NCI)
The panel holds about 79,000 compounds, 15% with a hit somewhere; the sample as a whole holds those more often. Cut-off read from the data, not from the text of the source: active = growth inhibition above about 70%; inactive = the rest.

What was measured:
[1] = NCI Yeast Anticancer Drug Screen. Data for the rad50 strain (AID 155);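 note: 0% = growth of vehicle-only cultures of the same strain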; settings: S. cerevisiae rad50 strain growth inhibition; at 50.0 µM; active compounds read high
Procedure, shortened: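 Growth of the mutant yeast was measured after compound exposure and referenced to vehicle-treated cultures.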

[2] = NCI Yeast Anticancer Drug Screen. Data for the mec2-1 strain (AID 157); settings: S. cerevisiae mec2-1 strain, at 50.0 µM, active compounds read high
Procedure, shortened: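 Test agents were screened against the mec2-1 yeast strain, with defined DNA repair or cell cycle alteration. Growth was scored as inhibition against vehicle-only controls.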

[3] = NCI Yeast Anticancer Drug Screen. Data for the sgs1 mgt1 strain (AID 161);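 note: 0% = growth of cultures given vehicle only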; settings: S. cerevisiae sgs1 mgt1 strain, at 50.0 µM, active compounds read high
Procedure, shortened: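 Genetically altered yeast, compound exposure, growth inhibition relative to vehicle.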

[4] = NCI Yeast Anticancer Drug Screen. Data for the cln2 rad14 strain (AID 165);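 note: 0% = growth equal to vehicle treated cultures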; settings: S. cerevisiae cln2 rad14 strain, at 50.0 µM, active compounds read high
Procedure, shortened: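 Growth of compound-exposed yeast (cln2 rad14 genotype) measured and expressed as inhibition relative to vehicle.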

[5] = NCI Yeast Anticancer Drug Screen. Data for the bub3 strain (AID 167); settings: S. cerevisiae bub3 mutant strain, at 50.0 µM, active compounds read high
Procedure, shortened: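 Whole-cell yeast assay. The mutant strain was incubated with compounds, and growth inhibition was determined by comparison with vehicle-treated cells.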

[6] = NCI Yeast Anticancer Drug Screen. Data for the mlh1 rad18 strain (AID 175); settings: S. cerevisiae mlh1 rad18 strain growth inhibition; at 50.0 µM; active compounds read high
Procedure, shortened: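 In this whole-cell yeast screen, a strain with altered DNA damage repair is challenged with compound, and its growth is measured against matched vehicle-treated controls.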

Measured: growth inhibition

CCCc1c[nH]c(-c2ccc(-c3cc(CCC)c(C=O)[nH]3)s2)c1
inactive: [1] -44.8% | [2] -22.8% | [3] -35.9% | [4] -2.8% | [5] -28.9% | [6] -56.7%

CCOC(=O)C(Cl)C(C)(O)c1ccccc1 (stereo unspecified)
inactive: [1] 11.2% | [2] -3.65% | [3] 11.9% | [4] -46.7% | [5] 5.8% | [6] 17.8%

C/C=C\c1ccc2oc(-c3ccc4c(c3)OCO4)c(C)c2c1
inactive: [1] 3.2% | [2] 9.9% | [3] 6.15% | [4] -57.8% | [5] -4.6% | [6] -11.3%

COc1cc(-c2ccc(N=Nc3ccc(N)nc3N)c(OC)c2)ccc1N=Nc1ccc(N)nc1N
inactive: [1] 6.9% | [2] -3.9% | [3] 23.3% | [4] 12.4% | [5] -1.45% | [6] 11.7%

Cc1nc2nc[nH]n2c1N=Nc1ccccc1
inactive: [1] -28.3% | [2] -2.55% | [3] -9.5% | [4] -13% | [5] 7.5% | [6] 9.5%

CC(C)CC(=O)OC1=C(O)C(=O)C(OC(=O)CC(C)C)=C(O)C1=O
inactive: [1] -5.45% | [2] -13.7% | [3] 2.1% | [4] -62.4% | [5] 0.1% | [6] 5.65%

O=c1[nH]c(=O)n(C2CC(O)C(CO)O2)cc1NN=NCCCc1ccccc1 (stereo unspecified)
inactive: [1] -21.8% | [2] -12.4% | [3] -8.5% | [4] 10.8% | [5] -11.3% | [6] -32.5%

O=C(c1ccccc1)c1ccc2cccc3c2c1CC3
inactive: [1] 40.2% | [2] 14.6% | [3] 32.1% | [4] 20.8% | [5] 51.6% | [6] 34.4%

O=C1c2ccccc2N(Cc2cccc(F)c2)C2=NCCCC12 (stereo unspecified)
inactive: [1] -4.2% | [2] -39% | [3] 14.2% | [4] 0.35% | [5] 8.3% | [6] 0.35%

COc1cccc(C)c1C(O)CC1CCCN1 (stereo unspecified)
inactive: [1] 21.6% | [2] 3.75% | [3] 7.2% | [4] 29.8% | [5] 11.7% | [6] 6.05%

COC(=O)/C(=C\C(=O)c1ccc(Br)cc1)NN=C(c1ccccc1)c1ccccc1
inactive: [1] -20.3% | [2] -1.55% | [3] -3.3% | [4] 4.25% | [5] -20.1% | [6] -20.4%

CN(C)CCCn1ncc(Sc2cc([N+](=O)[O-])ccc2N)c(Cl)c1=O
inactive: [1] 2.9% | [2] -6.35% | [3] -12.3% | [4] -8.25% | [5] -5.55% | [6] -6.9%

CC(=O)OC(C(=O)Nc1nncs1)c1ccccc1 (stereo unspecified)
inactive: [1] 7.05% | [2] -22.9% | [3] 7.25% | [4] 8.05% | [5] 11.2% | [6] 18.1%

CCCCCC(O)(CCCC)CCCCC
inactive: [1] -10.7% | [2] -1.65% | [3] 1.85% | [4] 19.9% | [5] 1.75% | [6] 15.9%

O=C(Nc1cccc([N+](=O)[O-])c1)c1ccccc1Cl
inactive: [1] -0.65% | [2] 16.1% | [3] 1.85% | [4] 0.8% | [5] 12.9% | [6] 8.75%

O=C(CCc1cccs1)OC1CCCCC1
inactive: [1] 9% | [2] 7.05% | [3] 4.4% | [4] 13.6% | [5] 9.35% | [6] 20.9%

COc1cc(O)c(C(C)c2ccccc2)cc1N=NC(N)=O (stereo unspecified)
inactive: [1] 17.1% | [2] 16.4% | [3] 19.3% | [4] 32.8% | [5] 43.4% | [6] 45.5%

Cc1ccccc1NC(=O)CSC#N
inactive: [1] 10.2% | [2] 7.35% | [3] 1.7% | [4] 20.1% | [5] -12.6% | [6] 8.75%

COC(=O)C1(C(=O)Nc2ccccc2)N=N1
inactive: [1] 13.7% | [2] 7.55% | [3] 2.5% | [4] 3.35% | [5] -4.45% | [6] 8.15%

O=C(Nc1ccccc1)Sc1ccc(Cl)cc1
inactive: [1] -12.2% | [2] -13.2% | [3] -22.5% | [4] -20.1% | [5] 3.15% | [6] 2.85%

O=[N+]([O-])c1cnc(/C=[N+](\[O-])C2CCCCC2)n1CCO
inactive: [1] 3.7% | [2] 17.6% | [3] -0.3% | [4] 13.7% | [5] 16.6% | [6] 9.8%

Brc1ccc(Br)nc1
inactive: [1] -7.6% | [2] -4.65% | [3] -10.1% | [4] 8.05% | [5] -10.1% | [6] -12.9%

CC(=O)Nc1ccc(S(=O)(=O)NC2(C)C(=O)N(C)C(=O)N(C)C2=O)cc1
inactive: [1] 32.2% | [2] 15.2% | [3] 14.2% | [4] 17.5% | [5] 3.15% | [6] 27.7%

CC(=O)CC1CCCC1
inactive: [1] 19.4% | [2] 0.6% | [3] 19.9% | [4] 15.9% | [5] 5.3% | [6] 17.9%

O=C(O)CCC(C(=O)O)N1C(=O)C2C3CCC(C3)C2C1=O (stereo unspecified)
inactive: [1] -26% | [2] -33.9% | [3] -36.2% | [4] -16% | [5] -24.9% | [6] -5.45%

CC1(C)CC2(CC(C)(C)N1O)NC(=O)OC2=O
inactive: [1] 2.5% | [2] -5.3% | [3] -1.05% | [4] -18.6% | [5] -23.1% | [6] 1.3%

[N-]=[N+]=Nc1ccccc1-c1ccc([N+](=O)[O-])cc1
inactive: [1] -12.9% | [2] -11.5% | [3] 11.1% | [4] -32.2% | [5] 1.2% | [6] 29.6%

O=C(O)c1ncnn1-c1ccccc1
inactive: [1] 4.7% | [2] 18.9% | [3] 17.4% | [4] -5.95% | [5] 18.8% | [6] 1.55%

CCC(CCc1ccc(OC)c(OC)c1)C(=O)O (stereo unspecified)
inactive: [1] 1.8% | [2] 12.2% | [3] 14.2% | [4] -9.85% | [5] 29.4% | [6] 9.15%

C/C(=C/OS(=O)(=O)C(F)(F)F)c1ccccc1
inactive: [1] -22.3% | [2] -0.2% | [3] -3.2% | [4] -8.55% | [5] -1.5% | [6] 4.25%

CCCC(O)c1ccccc1 (stereo unspecified)
inactive: [1] 31.2% | [2] 35.8% | [3] -9.65% | [4] 5.3% | [5] 3.7% | [6] 18.9%

O=C(NC1CCCCC1)OCc1c(COC(=O)NC2CCCCC2)c2cccn2c2c1cnn2-c1ccccc1
inactive: [1] 3.7% | [2] 3.4% | [3] -27.6% | [4] 3.1% | [5] -2.95% | [6] 19.1%

Cc1nn(C)c2ncnc(N)c12
inactive: [1] 10.8% | [2] 0.55% | [3] 17% | [4] -7.8% | [5] -8.85% | [6] 7.7%

CCOC(=O)c1cc2c(nc1NCc1ccccc1)C(=O)CCCC2
inactive: [1] 7.95% | [2] 22% | [3] 30.8% | [4] 10.3% | [5] 26.4% | [6] 17.6%

COc1ccc(C(=O)O)c2c(=O)c3ccccc3[nH]c12
inactive: [1] -28.8% | [2] -3.2% | [3] -8.55% | [4] 17.2% | [5] 3.2% | [6] 26.8%

CCCCCCCCCCCCCCCCSc1ccc2ccccc2c1
inactive: [1] 37.9% | [2] -13.8% | [3] 41.3% | [4] -7.5% | [5] -3.45% | [6] 0.2%

COc1cccc2c1N=c1c(Cl)c3c(c(Cl)c1O2)=Nc1c(OC)cccc1O3
inactive: [1] -17.9% | [2] -1.45% | [3] -0.25% | [4] -13.9% | [5] -8.5% | [6] -20.4%

Br[C@H]1CC2CCC1C2 (stereo partly specified)
inactive: [1] 23.1% | [2] -23.9% | [3] 2.9% | [4] 6.9% | [5] -6.1% | [6] 5.65%

COc1cccc(/C=C(\NC(C)=O)c2nc3ccc(Cl)cc3[nH]2)c1
inactive: [1] 1.8% | [2] -1.35% | [3] 8.75% | [4] 2.15% | [5] -3.85% | [6] 8.1%

NC(Cc1ccccc1)C(=O)O (stereo unspecified)
inactive: [1] -20.7% | [2] -12.4% | [3] -33.9% | [4] -73.7% | [5] -24.9% | [6] -20.6%

COc1ccccc1OC(=O)Nc1ccc(S(=O)(=O)N(C)C)cc1
inactive: [1] 28.2% | [2] 8.5% | [3] 0% | [4] 4.1% | [5] 8.65% | [6] 6.65%
